The whole screen tested about 340,000 compounds, of which about 4,500 (1.3%) were called active. About 5% were inconclusive and are not listed. Calls come from the whole dose curve; as a rule, active = well fitted inhibition curve with a large enough effect; inconclusive = small, poorly fitted or top-dose-only effect, or another doubt; inactive = no such curve, though single readings can be large or run the other way. Shown is part of a subset that was picked to be rich in actives.
Biological target: DNA polymerase beta (Homo sapiens) (UniProt P06746)
Test: qHTS Assay for Inhibitors of DNA Polymerase Beta
Details: Pol beta primer extension/strand displacement, fluorescence kinetic; series mostly up to 114 µM; activity change, negative = inhibition: at the top concentration
Procedure, shortened: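 Human Pol beta at 10 nM; strand-displacement substrate 50 nM final. Compound exposure 15 min at room temperature before start, reaction 10 min at room temperature.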
% is set by controls: 0 for no effect and ±100 for the full control effect; potency is the fitted concentration of half-maximal effect.

Activity change, negative = inhibition, inactive:
COc1cccc(-c2nc(CS(=O)(=O)CC(=O)N3CCN(c4cc(C)ccc4C)CC3)c(C)o2)c1 -0.161%, CCOc1cc(-c2nnc(SCC(=O)NC3CCCC3)nc2-c2ccc(OC)c(OCC)c2)ccc1OC -29.7%, Cc1c(CCNC(=O)c2ccc(C(F)(F)F)cc2)sc2nc(-c3ccc(F)cc3)nn12 -1.1%, Cc1ccc(OCCCC(=O)Nc2ccc(S(=O)(=O)Nc3cc(C)nc(C)n3)cc2)cc1 16.7%, COc1ccccc1NC(=O)C(=O)c1cc(C)n(-c2ccccc2F)c1C 4.34%, Fc1ccccc1Oc1ncnc2c1oc1ccccc12 10.3%, CCOC(=O)c1c(C)[nH]c(CCC(=O)NCCCN2CCN(c3cccc(Cl)c3)CC2)c1C -26.9%, Cn1nc(-c2ccccc2)c(-c2ccccc2)c(C(=O)Nc2ccc(S(N)(=O)=O)cc2)c1=O -0.58%, O=C(O)C1=C[C@H](c2cccs2)C[C@H](OCCCCO)O1 -25.8%, O=C(CCN1C(=O)/C(=C/c2cccs2)SC1=S)NNC(=O)c1cccc(O)c1 -8.72%, Cc1ccc(C)c2sc(NC(=O)c3ccc(S(=O)(=O)N4CCCC4)cc3)nc12 -5.4%, COc1cccc(N2CCN(C(=O)CCCCCn3c(=O)[nH]c4ccccc4c3=O)CC2)c1 27.1%, S=c1[nH]nc(-c2cc(-c3ccsc3)n[nH]2)n1-c1ccccc1 38.9%, COC(=O)c1ccccc1NC(=O)C1CCN(S(=O)(=O)c2cc(OC)ccc2OC)CC1 -6.7%, COc1ccc(-n2ccnc(NCCc3ccc(Cl)cc3)c2=O)cc1OC -12%, COc1ccc(C)cc1NC(=O)C(=O)NCCc1sc(-c2cccc(C)c2)nc1C 1.3%, CCc1ccc(NC(=O)Cn2nnc(C(=O)NCc3ccc(OC)cc3)c2N)cc1 31.3%, Cc1ccc(Nc2c(-c3ccc(C)cc3)nc3cnccn23)cc1 2.74%, Cc1cc(C)cc(NS(=O)(=O)c2ccc3[nH]cc(C(=O)N4CCCCC4)c(=O)c3c2)c1 -3.39%, O=C(CSC1=NCCS1)Nc1nc(-c2ccccc2)cs1 16.3%, O=C(NCCCO)C(=O)Nc1c2c(nn1-c1ccc(F)cc1)CSC2 -5.48%, Cc1ccc(C)c(NC(=O)CSC2=Nc3ccccc3N=C(c3ccc(F)cc3)C2)c1 19.4%, CCOC(=O)C1CCN(c2csc3ccc(C)cc3c2=O)CC1 38.3%, CCOc1nc(NCCN2CCOCC2)nc(Nc2ccc(C)cc2)n1 32%, COc1ccccc1NC(=O)C1=C(C)Nc2nc(SCC(=O)c3ccc(C)cc3)nn2C1c1ccccc1C (stereo unspecified) -15.8%, COc1ccc(C(=O)Nc2cc(C)ccc2NC(=O)COc2ccccc2)cc1 1.19%, COc1ccc(NC(=O)CSC2=Nc3ccccc3C3=NC(CC(=O)NCc4ccccc4OC)C(=O)N23)cc1Cl (stereo unspecified) -12%, COc1ccc(C)cc1NC(=O)CCc1c(C)nn(-c2ccc(N3CCOCC3)nn2)c1C 0.568%, O=C(CSc1ccc(-c2ccco2)nn1)Nc1cccc(F)c1 -29.3%, Cc1c(NC(=O)C(C)(C)C)cccc1-c1nc2ccccc2s1 -25.5%, O=c1cc(C(F)(F)F)[nH]c(=O)n1C1CCCCC1 5.99%, CN1c2ccc(Cl)cc2-c2nc(SCC(=O)Nc3cc(F)ccc3F)ncc2S1(=O)=O 18%, CC(C)(C)c1ccc(OCC(=O)N2CCC(c3nc4ccccc4s3)CC2)cc1 10.9%, CN=C1S/C(=C\c2ccc(Sc3ccc(Cl)cc3)o2)C(=O)N1C -12.7%, O=C(Nc1nc2c(s1)CCCC2)c1ccccc1F 3.06%, CC(C)c1ccc(NC(=O)c2ccc3c(O)c(S(=O)(=O)c4ccccc4)c(=O)[nH]c3c2)cc1 2.35%, Cn1ccc2cc(S(=O)(=O)N3CCCC(C(=O)NCc4ccccc4F)C3)ccc21 (stereo unspecified) 9.68%, CC(C)(C)c1ccc(S(=O)(=O)Nc2ccc(O)c(Sc3nc4ccccc4s3)c2)cc1 -0.511%, Cc1cc(NC(=O)CSc2nc3cc(Cl)ccc3c(=O)n2Cc2ccco2)no1 -0.389%, Cc1nnc(NC(=O)CSc2nc3c([nH]c4ccccc43)c(=O)n2-c2cccc(Cl)c2)s1 2.52%, CC(C)(C)c1ccc(C(=O)Nc2ccc3c(c2)CCCN3C(=O)c2cccs2)cc1 47.1%, CCCn1c2ccccc2c2cnn(CC(=O)N(C)c3ccccc3CC)c(=O)c21 0.302%, COc1ccc(Cl)cc1-n1c(CCC(=O)O)ccc1-c1ccc(C)cc1 -1.45%, O=C(N/N=C/c1ccco1)c1csc2c1CCCC2 6.62%, O=C1Cc2cc(S(=O)(=O)Nc3ccc(OC(F)(F)F)cc3)cc3c2N1CCC3 -15.2%, C/C(=N\Nc1ncc(Cl)cc1Cl)c1ccc(S(=O)(=O)NCc2ccco2)cc1 13.7%, O=C(Nc1ccccc1)/C(=C\c1ccco1)NC(=O)c1ccco1 -1.05%

Potency, active:
O=C(NCc1ccccn1)c1ccc2nc(-c3ccco3)c(-c3ccco3)nc2c1 3.16 µM, Cc1ccc(SCC(=O)NC(=O)NCc2ccco2)c(C)c1 25.1 µM, O=C1NN(c2ccccc2)C(=O)/C1=C/c1ccc(-c2cccc(C(=O)O)c2)o1 35.5 µM, C/C(=N\Nc1ccc(S(N)(=O)=O)cc1[N+](=O)[O-])c1cccs1 11.2 µM, COc1ccc(/C=C/C(=O)c2cc(Br)ccc(=O)c2O)cc1 50.1 µM, COC/C=C/C1=CC2=CC(=O)C(C)(OC(=O)CCC(=O)OC)C(=O)C2=CO1 (stereo unspecified) 39.8 µM, O=C(COC(=O)C12CC3CC(CC(C3)C1)C2)NCc1ccco1 14.1 µM, COc1cc(/C=C2/SC(=S)N(Cc3ccccc3)C2=O)cc(OC)c1O 14.1 µM, Cc1ccc2nc(/C(C#N)=C/c3ccc(-c4ccc(C(=O)OC(C)C)cc4)o3)[nH]c2c1 28.2 µM, COc1ccc(S(=O)(=O)N(CCCN2CCCC2=O)Cc2cc3c(C)ccc(C)c3[nH]c2=O)cc1 89.1 µM, C=CCn1c(CSc2nc3ccccc3s2)nnc1SCC(=O)NCc1ccco1 39.8 µM, Cc1c(CCC(=O)O)c(=O)oc2c(C)c(OCc3ccccc3Cl)ccc12 12.6 µM, CCN1/C(=C\c2ccc3ccccc3[n+]2CC)Sc2cc(C)ccc21 25.1 µM, CCc1ccc2nc3sc(C(=O)Nc4nnc(CC)s4)c(N)c3cc2c1 25.1 µM

— PubChem BioAssay AID485314 (National Center for Advancing Translational Sciences (NCATS), 2010)
